# Test results: the supplement of paper PMC5662767
# Test system: Drosophila S2 cl14 SmoIP sensor cells
# Test: normalized SmoIP GFP fluorescence (untreated unstimulated = 0%, untreated Hh-stimulated = 100%); higher = more Smo activation sensor fluorescence
# Conditions: compound concentration: 2 uM, 24 h
# [1] = stimulation: Hh conditioned medium (+Hh)
# [2] = stimulation: mock conditioned medium (-Hh)
# 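Further: flow cytometry read-out as median GFP intensity of gated cells, compounds added 30 min before Hh-conditioned or mock medium, mock-treated cells serving as unstimulated baseline.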
SMILES,normalized SmoIP GFP fluorescence [1] [%],normalized SmoIP GFP fluorescence [2] [%]
COc1cc(Nc2ncc3c(n2)-c2ccc(Cl)cc2C(c2c(F)cccc2OC)=NC3)ccc1C(=O)O,89.5,83
COC(=O)[C@]12CCC(C)(C)C[C@H]1[C@H]1C(=O)C=C3[C@@]4(C)C=C(C#N)C(=O)C(C)(C)[C@@H]4CC[C@@]3(C)[C@]1(C)CC2 [bardoxolone-methyl],102,0.986
N#Cc1ccc(C(c2ccc(C#N)cc2)n2cncn2)cc1 [Letrozole],98.8,-1.88
Clc1ccc2c(c1)CCc1cccnc1C2=C1CCNCC1 [desloratadine],109,1.21
Nc1ccccc1NC(=O)c1ccc(CNC(=O)OCc2cccnc2)cc1,203,6.74
CCN(Cc1ccncc1)C(=O)C(CO)c1ccccc1 (configuration not stated) [tropicamide],104,-2.82
C=CC(=O)Nc1cccc(Nc2nc(Nc3ccc(Oc4ccnc(C(=O)NC)c4)cc3)ncc2F)c1,116,-1.23
COC(=O)N[C@H](C(=O)N1CCC[C@H]1c1ncc(-c2ccc(-c3ccc(-c4cnc([C@@H]5CCCN5C(=O)[C@@H](NC(=O)OC)C(C)C)[nH]4)cc3)cc2)[nH]1)C(C)C,112,7.39
CCN1CCN(Cc2ccc(Nc3ncc(F)c(-c4cc(F)c5nc(C)n(C(C)C)c5c4)n3)nc2)CC1,158,50.1
Nc1nc(N)c2nc(-c3cccc(O)c3)c(-c3cccc(O)c3)nc2n1,110,-5.01
O=C(O)CCCc1ccccc1 [sodium-phenylbutyrate],112,-2.93
CC(C)C[C@H](NC(=O)[C@H]1O[C@@H]1C(=O)O)C(=O)NCCCCN=C(N)N,129,-3.72
CNC(=O)c1ccc(-c2cnc3ncc(Cc4ccc5ncccc5c4)n3n2)cc1F,107,-1.34
COc1ccc([C@H]2CNC(=O)C2)cc1OC1CCCC1 [sRolipram],102,-4.08
CCCCCCCCCCCCc1ccc(S(=O)(=O)Nc2nncs2)cc1,111,1.03
O=C(NC(NC(=S)Nc1ccc(F)c([N+](=O)[O-])c1)C(Cl)(Cl)Cl)C(c1ccccc1)c1ccccc1 (configuration not stated),108,0.815
